This is a sample that favours compounds with a hit; in the whole collection about 17% have one here.
TGFb inhibitor = TGF-b pathway inhibition; HepG2 CAGA-GFP TGF-b/SMAD3 reporter, GFP fluorescence, 18 h; TGF-beta stimulated, 500 pg/mL final; Potency, µM (doses to about 46.1 µM), usual class: inhibitors; hit rate 1.2% among 410,000; also: nearly all actives have a fitted effect of over 65% in size
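Inhibition was scored as loss of TGF-beta-induced (500 pg/mL final, 18 hours, 37 degrees C) GFP in HEPG2 cells carrying a CAGA-GFP reporter, in DMEM with 1% FBS. Well GFP was summed per cell; Activity was normalised to unstimulated and stimulated DMSO wells, then concentration-response fitting.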
HepG2 tox = HepG2 cytotoxicity, counter-screen for TGF-b inhibitors; hit rate 0.76% among 410,000; Potency, µM (series often up to 46.1 µM), most hits filed as cytotoxic; AID 588856; HepG2 CAGA-GFP viability, ATP luminescence, 18 h
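HepG2 CAGA-GFP cells (1000/well, DMEM with 1% FBS) received compound, then TGF-beta at 500 pg/mL final, and were incubated 18 hours at 37 degrees C. Viability was read by CellTiter-Glo luminescence. Media-only wells were set as complete cell-killing and DMSO as no toxicity.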
ATXN2 expr inh = reduces ATXN2 reporter expression in HEK-293 cells; HEK-293 ATXN2-luciferase reporter, luminescence, 24 h; Potency, µM (top dose mostly 57 µM), actives largely listed as inhibitors; hit rate 0.72% among 360,000; also: nearly all actives have a fitted effect of over 55% in size
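qHTS (up to 57 uM final) was run with 24 h compound exposure of reporter cells at 37 °C. Each well was multiplexed: SteadyGlo luminescence measured ATXN2-luciferase expression after a fluorogenic Gly-Phe-AFC viability readout (25 uM final).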
DT40 TDP1 no CPT = qHTS for Inhibitors of human tyrosyl-DNA phosphodiesterase 1 (TDP1): qHTS in cells in absence of CPT. DT40 Tdp1-/- hTDP1 cells, no CPT, ATP luminescence, 48 h. Potency, µM (series often up to 46.2 µM), usual class: inhibitors. hit rate 15% among 420,000. AID 686978, 2013; also: nearly all actives have a fitted effect of over 55% in size
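No-CPT arm: Tdp1-/-;hTDP1 DT40 cells (400/well) plus compounds, incubated ≥48 hr at 37 °C. Readout CellTiter-Glo luminescence.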
S2 tox = reduces viability in counter-screen for ATXN expression inhibitors | AID 651635 | Potency, µM (highest dose often 56.7 µM), hits mostly cytotoxic | hit rate 0.49% among 400,000 | S2 cells (HEK-293 line with an ATXN2-luciferase reporter) viability, CellTiter-Fluor protease fluorescence, 24 h; also: nearly all actives have a fitted effect of over 40% in size
TDP1 cell CPT = growth inhibition of DT40 Tdp1-/-;hTDP1 cells with camptothecin (screen for TDP1 inhibitors) | chicken DT40 Tdp1-/-;hTDP1 cells + 20 nM CPT, ATP luminescence, 48 h | Potency, µM (doses to about 46.2 µM), actives largely listed as inhibitors | hit rate 12% among 420,000 | AID 686979; also: nearly all actives have a fitted effect of over 55% in size
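Cell growth measured by CellTiter-Glo luminescence after a minimum 48 h, 37 C compound exposure with 20 nM CPT in Tdp1-knockout DT40 cells stably expressing hTDP1, seeded 400/well; qHTS titration format.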
Hits are given with their value; 0 = inactive; ? = inconclusive; - = no result shown. Calls follow the shape of the dose curve; as a rule, active = well fitted curve in the direction sought with a large enough effect; inconclusive = small, poorly fitted or top-dose-only effect, or another doubt; inactive = no such curve, though single readings can be large; an effect the other way counts as inactive or inconclusive.

SMILES	TGFb inhibitor	HepG2 tox	ATXN2 expr inh	DT40 TDP1 no CPT	S2 tox	TDP1 cell CPT
COc1cccc(CSc2nc(-c3ccccc3OC)nc3c2Cc2c(CO)cnc(C)c2O3)c1	0	0	?	3.7µM	?	5.8µM
C[C@@]12CCC(OS(=O)(=O)O)C[C@@H]1CCC1C2CC[C@]2(C)C(=O)CCC12 (some centres not stated)	-	-	-	0	-	0
COC(=O)C1=C(c2ccccc2)C[C@@H]2CC[C@H]1N2C	0	0	0	0	0	0
CCCCn1c(O)c(C(C)=Nc2ccc(OCC)cc2)c(=O)[nH]c1=O	0	0	0	23µM	0	18µM
O=C1NCN(c2ccccc2)C12CCN(C(c1cc3ccccc3o1)c1nnnn1C1CCCC1)CC2 (configuration not stated)	?	0	?	?	?	?
Cc1cccc(NC(=O)Oc2ccc(Cl)c3cccnc23)c1	?	2.8µM	-	5.2µM	0	12µM
CC[N+](CC)(CC)CCOC(=O)C(C1CCCC1)C1CCCC1	-	-	0	11µM	0	?
COC(=O)C1=C(c2cccc(C#N)c2)C[C@@H]2CC[C@H]1N2C(=O)N1CCC(C)CC1	0	0	0	23µM	?	16µM
COc1ccc2c3c1O[C@H]1[C@@H](O)C=C[C@H]4[C@@H](C2)NCC[C@@]341	-	-	-	?	0	0
CC(C)C[C@H]1C(=O)N2CCC[C@H]2[C@]2(O)O[C@](NC(=O)[C@@H]3C=C4c5cccc6[nH]cc(c56)C[C@H]4N(C)C3)(C(C)C)C(=O)N12	0	0	0	16µM	0	21µM
Cc1ccc(-c2cc(-c3ccc(C)cc3)[n+](-c3ccc(C(=O)O)cc3)c(-c3ccc(C)cc3)c2)cc1	0	0	0	0	0	0
COC(=O)C1=C(c2cccc(OCc3ccccc3)c2)C[C@@H]2CC[C@H]1N2C(=O)NCc1ccc([N+](=O)[O-])cc1	0	0	0	23.1µM	0	18.4µM
O=C1NCN(c2ccccc2)C12CCN(C(c1ccnc3ccccc13)c1nnnn1C1CCCC1)CC2 (configuration not stated)	0	0	0	?	0	?
Cc1cc2ccccc2n1-c1ccc(C(=O)N2CCC(C(=O)NCc3ccc(Cl)cc3)CC2)s1	?	0	-	3.66µM	-	4.11µM
COCC(=O)N(c1c(C)cccc1C)C(C)C(=O)OC (configuration not stated)	-	-	0	?	0	0
CC(C)c1c(C(=O)N(C)Cc2cccc3ncccc23)cnn1-c1nccc(-c2ccccc2F)n1	-	-	-	8.2µM	?	4.1µM
COc1cc(OC)c(OC)cc1CNCCc1ccc2c(c1)OCO2	0	0	-	?	0	?
COC(=O)C1=C(c2cccc(OCc3ccccc3)c2)C[C@@H]2CC[C@H]1N2C(=O)NCc1cc(C)oc1C(F)(F)F	0	0	0	?	0	23µM
Cc1cc(C)cc(NC(=O)CSc2oc(-c3cccs3)nc2S(=O)(=O)c2ccc(Br)cc2)c1	0	0	0	6.51µM	0	5.8µM
COc1ccc2c(c1)C(NC(C)=O)CCc1cc(OC)c(OC)c(OC)c1-2 (configuration not stated)	0	0	0	0.0184µM	0	0.0082µM
COC(=O)C1=C(c2ccc(Cl)c(C(F)(F)F)c2)C[C@@H]2CC[C@H]1N2C(=O)NCCO	0	0	0	0	0	0
Cc1onc(-c2ccccc2Cl)c1C(=O)NCc1ccc2c(c1)cc(C)n2C	0	0	0	6.51µM	0	?
CCN(CC)CCOC(=O)c1ccc(N=Cc2c(O)[nH]c(=O)[nH]c2=O)cc1	0	0	0	0	0	0
Cc1nn(-c2cc(C(F)(F)F)ccn2)c(=O)o1	0	0	0	0	0	0
COc1cc([N+](=O)[O-])cc([N+](=O)[O-])c1N	0	0	-	0	-	0

Source: PubChem
